# Inconclusive results are not listed. Active and inactive are the calls of the source. Unless noted, the call rests on the fitted dose curve; in most records, active means well fitted cell-killing curve with a large enough effect; inconclusive means small, poorly fitted or top-dose-only effect, or effect the other way; inactive means no such curve, though single readings can be large or run the other way.
# How the values were obtained:
# [1] = Quantitative High-Throughput drug screen in 47 multiple myeloma cell lines against the NCATS MIPE library collection: L363_DSMZ cell viability assay (AID 1918984); further: nearly all actives have a fitted effect of over 40% in size
# Procedure, shortened: (§1)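 qHTS format: cells plated (500/well), pin-dosed with MIPE 4.0 compounds, kept 48 h at 37 °C. Readout was CellTiter-Glo luminescence, median RLU.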
# [2] = Quantitative High-Throughput drug screen in 47 multiple myeloma cell lines against the NCATS MIPE library collection: KMS34_JCRB cell viability assay (AID 1918985); further: nearly all actives have a fitted effect of over 40% in size
# Procedure, shortened: as §1
# [3] = Quantitative High-Throughput drug screen in 47 multiple myeloma cell lines against the NCATS MIPE library collection: OCIMY7_PLB cell viability assay (AID 1918987); further: nearly all actives have a fitted effect of over 65% in size
# Procedure, shortened: as §1
# [4] = Quantitative High-Throughput drug screen in 47 multiple myeloma cell lines against the NCATS MIPE library collection: OCIMY5_PLB cell viability assay (AID 1918988); further: nearly all actives have a fitted effect of over 65% in size
# Procedure, shortened: as §1
# [5] = Quantitative High-Throughput drug screen in 47 multiple myeloma cell lines against the NCATS MIPE library collection: OPM1_PLB cell viability assay (AID 1918989); further: nearly all actives have a fitted effect of over 40% in size
# Procedure, shortened: as §1
# [6] = Quantitative High-Throughput drug screen in 47 multiple myeloma cell lines against the NCATS MIPE library collection: SKMM1_PLB cell viability assay (AID 1919863); settings: SKMM1 myeloma viability, CellTiter-Glo ATP, 48 h; viability: stronger effect = lower value; further: nearly all actives have a fitted effect of over 35% in size
# Procedure, shortened: as §1
# [7] = Quantitative High-Throughput drug screen in 47 multiple myeloma cell lines against the NCATS MIPE library collection: U266_ATCC cell viability assay (AID 1919864); further: nearly all actives have a fitted effect of over 35% in size
# Procedure, shortened: as §1
# [8] = Quantitative High-Throughput drug screen in 47 multiple myeloma cell lines against the NCATS MIPE library collection: XG6_PLB cell viability assay (AID 1919865); further: nearly all actives have a fitted effect of over 40% in size
# Procedure, shortened: as §1
# [9] = Quantitative High-Throughput drug screen in 47 multiple myeloma cell lines against the NCATS MIPE library collection: XG1_PLB cell viability assay (AID 1919866); further: nearly all actives have a fitted effect of over 35% in size
# Procedure, shortened: as §1
# [10] = Quantitative High-Throughput drug screen in 47 multiple myeloma cell lines against the NCATS MIPE library collection: VP6_DJ cell viability assay (AID 1919867); further: nearly all actives have a fitted effect of over 40% in size
# Procedure, shortened: as §1
# [11] = Quantitative High-Throughput drug screen in 47 multiple myeloma cell lines against the NCATS MIPE library collection: UTMC2_PLB cell viability assay (AID 1919868); settings: CellTiter-Glo ATP luminescence, 48 h; viability (% of DMSO control): at 45.8 µM (top of the series) unless noted; further: nearly all actives have a fitted effect of over 55% in size
# Procedure, shortened: as §1
# [12] = Quantitative High-Throughput drug screen in 47 multiple myeloma cell lines against the NCATS MIPE library collection: PE2_PLB cell viability assay (AID 1919869); further: nearly all actives have a fitted effect of over 35% in size
# Procedure, shortened: as §1
# [13] = Quantitative High-Throughput drug screen in 47 multiple myeloma cell lines against the NCATS MIPE library collection: RPMI8226_ATCC cell viability assay (AID 1919871); further: nearly all actives have a fitted effect of over 30% in size
# Procedure, shortened: as §1
# [14] = Quantitative High-Throughput drug screen in 47 multiple myeloma cell lines against the NCATS MIPE library collection: OPM2_DSMZ cell viability assay (AID 1919872); further: nearly all actives have a fitted effect of over 30% in size
# Procedure, shortened: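 We plated 500 myeloma cells per well, pinned in MIPE 4.0 compounds, and incubated for 48 hours at 37C. ATP was then quantified with CellTiter-Glo, with DMSO and media-only wells defining 100% and 0%.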
# [15] = Quantitative High-Throughput drug screen in 47 multiple myeloma cell lines against the NCATS MIPE library collection: KMS11_JCRBsus cell viability assay (AID 1919873); further: nearly all actives have a fitted effect of over 50% in size
# Procedure, shortened: as §1
# [16] = Quantitative High-Throughput drug screen in 47 multiple myeloma cell lines against the NCATS MIPE library collection: KMS28BM_JCRB cell viability assay (AID 1919874); further: nearly all actives have a fitted effect of over 35% in size
# Procedure, shortened: as §1
# [17] = qHTS drug screen for cell cycle checkpoint inhibitors in PARPi-resistant BRCA-mutant ovarian cancer cell lines. (AID 1963452; calls by dose curve); settings: PEO1/OlaR viability, CellTiter-Glo luminescence, 96 h; for Z-AUC: stronger effect = lower value
# Procedure, shortened: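 PEO1, PEO4 and PEO1/OlaR ovarian cancer cells, 600 per well, exposed 96 h at 37C to a dilution series. Viability read by CellTiter-Glo luminescence, normalized to DMSO and empty wells; activity summarized as Z-AUC.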
# [18] = qHTS for identification of novel therapeutic agents for treatment of microphthalmiaassociated transcription factor (MiT) renal cell carcinoma (RCC) (AID 1963991; calls by dose curve;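 on z-score: curves scaled with 100% = DMSO viability and 0% = empty wells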); settings: CellTiter-Glo, 48 h; for Potency: active = Z-AUC below -0.8 in all three lines; for z-score: stronger effect = lower value
# Procedure, shortened: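 UOK109/UOK124/UOK145 (TFE3 fusions, three partners); 500 cells/well; MIPE v4.0, 1912 cpds, 11 conc.; 48 h, 37 C; CellTiter-Glo, 15 min RT; lum. Norm.: DMSO 100%, empty 0%.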
# [19] = Quantitative High-Throughput drug screen in 47 multiple myeloma cell lines against the NCATS MIPE library collection: PCM6_Riken cell viability assay (AID 1919870); further: nearly all actives have a fitted effect of over 30% in size
# Procedure, shortened: as §1
# [20] = measured here: PEO1 parental Z-AUC
# [21] = TFE3-RCC UOK109 viability, measured here: UOK109 Z-AUC
# [22] = TFE3-RCC viability, measured here: UOK124 Z-AUC
# [23] = TFE3-RCC viability, measured here: UOK145 Z-AUC
# Potency means the concentration at half of the fitted maximal effect.
structure (smiles),measurement,setting,value
COc1ccc(F)c(F)c1C(=O)c1cnc(NC2CCN(S(C)(=O)=O)CC2)nc1N,Potency,[1],1320 nM (active)
same,Potency,[2],1320 nM (active)
same,Potency,[3],1660 nM (active)
same,Potency,[4],1320 nM (active)
same,Potency,[5],1870 nM (active)
same,Potency,[6],2960 nM (active)
same,Potency,[7],2640 nM (active)
same,Potency,[8],1050 nM (active)
same,Potency,[9],1660 nM (active)
same,Potency,[10],935 nM (active)
same,Potency,[11],2350 nM (active)
same,Potency,[12],2090 nM (active)
same,Potency,[13],2960 nM (active)
same,Potency,[14],3320 nM (active)
same,Potency,[15],1480 nM (active)
same,Potency,[16],3320 nM (active)
same,Potency,[17],871 nM (active)
same,Z-AUC,[17]; [20],-1.69
same,Z-AUC,[17]; measured here: PEO4 Z-AUC,-1.31
O=C(Nc1cc(C(F)(F)F)cc(C(F)(F)F)c1)c1cc(Cl)ccc1O,Potency,[1],833 nM (active)
same,Potency,[2],1480 nM (active)
same,Potency,[3],1870 nM (active)
same,Potency,[4],2350 nM (active)
same,Potency,[5],833 nM (active)
same,Potency,[6],833 nM (active)
same,Potency,[7],1480 nM (active)
same,Potency,[8],935 nM (active)
same,Potency,[9],935 nM (active)
same,Potency,[10],526 nM (active)
same,Potency,[11],743 nM (active)
same,Potency,[12],590 nM (active)
same,Potency,[13],662 nM (active)
same,Potency,[14],1320 nM (active)
same,Potency,[15],332 nM (active)
same,Potency,[16],833 nM (active)
same,Potency,[17],977 nM (active)
same,Z-AUC,[17]; [20],-1.29
same,Z-AUC,[17]; measured here: PEO4 Z-AUC,-1.54
same,Potency,[18]; TFE3-RCC UOK109 viability,1180 nM (active)
same,z-score,[18]; [21],-1.74
same,z-score,[18]; [22],-1.08
same,z-score,[18]; [23],-1.95
Cc1ccc(C(=O)Nc2cccc(C(F)(F)F)c2)cc1-c1ccc2nc(NCCN3CCOCC3)ncc2c1,Potency,[1],1050 nM (active)
same,Potency,[2],9350 nM (active)
same,Potency,[3],935 nM (active)
same,Potency,[4],14800 nM (active)
same,Potency,[5],7430 nM (active)
same,Potency,[6],16600 nM (active)
same,Potency,[7],14800 nM (active)
same,Potency,[8],3320 nM (active)
same,Potency,[9],4690 nM (active)
same,Potency,[10],11800 nM (active)
same,Potency,[11],5900 nM (active)
same,Potency,[12],4690 nM (active)
same,Potency,[19],5900 nM (active)
same,Potency,[13],5900 nM (active)
same,Potency,[14],18700 nM (active)
same,Potency,[15],2960 nM (active)
same,Potency,[16],18700 nM (active)
same,Z-AUC,[17],0.224 (inactive)
same,Z-AUC,[17]; [20],-0.409
same,Z-AUC,[17]; measured here: PEO4 Z-AUC,-0.0261
CC(C)c1ccc(Cn2ccc3c4c(N)nc(NC5CC5)nc4ccc32)cc1,Potency,[1],469 nM (active)
same,Potency,[2],3320 nM (active)
same,Potency,[3],1660 nM (active)
same,Potency,[4],2350 nM (active)
same,Potency,[5],1870 nM (active)
same,Potency,[6],11800 nM (active)
same,Potency,[7],13200 nM (active)
same,Potency,[8],5260 nM (active)
same,Potency,[9],743 nM (active)
same,Potency,[10],3320 nM (active)
same,Potency,[11],1870 nM (active)
same,Potency,[12],2350 nM (active)
same,Potency,[19],5900 nM (active)
same,Potency,[13],14800 nM (active)
same,Potency,[14],6620 nM (active)
same,Potency,[15],1050 nM (active)
same,Potency,[16],1660 nM (active)
same,Z-AUC,[17],-1.65 (inactive)
same,Z-AUC,[17]; [20],-2.21
same,Z-AUC,[17]; measured here: PEO4 Z-AUC,-2.38
CCN(CC)CCNC(=O)c1ccc2nc(-c3ccccc3)c(-c3ccc(CN4CCC(n5c(=O)[nH]c6ccccc65)CC4)cc3)nc2c1,Potency,[1],418 nM (active)
same,Potency,[2],20900 nM (active)
same,Potency,[3],1050 nM (active)
same,Potency,[4],10500 nM (active)
same,Potency,[5],743 nM (active)
same,Potency,[6],20900 nM (active)
same,Potency,[7],8330 nM (active)
same,Potency,[8],296 nM (active)
same,Potency,[9],590 nM (active)
same,Potency,[10],372 nM (active)
same,Potency,[11],1320 nM (active)
same,Potency,[12],1050 nM (active)
same,Potency,[13],20900 nM (active)
same,Potency,[15],2350 nM (active)
same,Potency,[16],16600 nM (active)
same,Z-AUC,[17],-1.13 (inactive)
same,Z-AUC,[17]; [20],-1.23
same,Z-AUC,[17]; measured here: PEO4 Z-AUC,-1.53
Fc1cc(-c2cccc3ncc(-c4cnn(C5CCNCC5)c4)nc23)cc(F)c1CN1CCOCC1,Potency,[1],6620 nM (active)
same,Potency,[2],14800 nM (active)
same,Potency,[3],6620 nM (active)
same,Potency,[4],16600 nM (active)
same,Potency,[5],8330 nM (active)
same,Potency,[6],23500 nM (active)
same,Potency,[7],20900 nM (active)
same,Potency,[8],7430 nM (active)
same,Potency,[9],7430 nM (active)
same,Potency,[10],9350 nM (active)
same,Potency,[12],8330 nM (active)
same,Potency,[19],7430 nM (active)
same,Potency,[13],20900 nM (active)
same,Potency,[15],9350 nM (active)
same,Potency,[16],26400 nM (active)
CC(C)C[C@H](NC(=O)CNC(=O)c1cc(Cl)ccc1Cl)B(O)O,Potency,[1],132 nM (active)
same,Potency,[2],59 nM (active)
same,Potency,[3],41.8 nM (active)
same,Potency,[4],37.2 nM (active)
same,Potency,[5],46.9 nM (active)
same,Potency,[6],296 nM (active)
same,Potency,[7],83.3 nM (active)
same,Potency,[8],37.2 nM (active)
same,Potency,[9],46.9 nM (active)
same,Potency,[11],418 nM (active)
same,Potency,[12],41.8 nM (active)
same,Potency,[19],66.2 nM (active)
same,Potency,[13],166 nM (active)
same,Potency,[14],132 nM (active)
same,Potency,[15],52.6 nM (active)
same,Potency,[16],66.2 nM (active)
same,Z-AUC,[17],-0.869 (inactive)
same,Z-AUC,[17]; [20],-1.48
same,Z-AUC,[17]; measured here: PEO4 Z-AUC,-1.83
same,Potency,[18]; TFE3-RCC UOK109 viability,372 nM (active)
same,z-score,[18]; [21],-1.3
same,z-score,[18]; [22],-1.47
same,z-score,[18]; [23],-2.81
NC1(Cc2ccc(Cl)cc2)CCN(c2ncnc3[nH]ccc23)CC1,Potency,[1],1870 nM (active)
same,Potency,[2],7430 nM (active)
same,Potency,[3],5900 nM (active)
same,Potency,[4],9350 nM (active)
same,Potency,[5],1480 nM (active)
same,Potency,[6],18700 nM (active)
same,Potency,[7],20900 nM (active)
same,Potency,[8],13200 nM (active)
same,Potency,[9],3720 nM (active)
same,Potency,[11],264 nM (active)
same,Potency,[12],7430 nM (active)
same,Potency,[19],5900 nM (active)
same,Potency,[13],14800 nM (active)
same,Potency,[14],18700 nM (active)
same,Potency,[15],10500 nM (active)
same,Potency,[16],4180 nM (active)
same,Z-AUC,[17],-0.805 (inactive)
same,Z-AUC,[17]; [20],-1.02
same,Z-AUC,[17]; measured here: PEO4 Z-AUC,-1.03
